Measurements reported in PubChem BioAssay (NCI).
The panel holds about 79,000 compounds, 15% with a hit somewhere; the sample as a whole holds those more often. No stated cut-off is given here; in the data, active means growth inhibition above about 70%; inactive means the rest.

Assays:
[1] = NCI Yeast Anticancer Drug Screen. Data for the rad50 strain (AID 155);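 further: 0% = growth of vehicle-only cultures of the same strain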; details: S. cerevisiae rad50 strain growth inhibition; at 50.0 µM; stronger effect = higher value
Summary of the method: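 Genetically altered yeast (DNA repair pathway); compound treatment; growth inhibition vs vehicle ctrl.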

[2] = NCI Yeast Anticancer Drug Screen. Data for the mec2-1 strain (AID 157); details: S. cerevisiae mec2-1 strain, at 50.0 µM, stronger effect = higher value
Summary of the method: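 Yeast mec2-1 mutant treated with compound. Readout: growth inhibition vs vehicle controls.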

[3] = NCI Yeast Anticancer Drug Screen. Data for the sgs1 mgt1 strain (AID 161);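 further: 0% = growth of cultures given vehicle only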; details: S. cerevisiae sgs1 mgt1 strain, at 50.0 µM, stronger effect = higher value
Summary of the method: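 Mutant yeast exposed to compound; growth scored against vehicle-only wells.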

[4] = NCI Yeast Anticancer Drug Screen. Data for the cln2 rad14 strain (AID 165);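 further: 0% = growth equal to vehicle treated cultures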; details: S. cerevisiae cln2 rad14 strain, at 50.0 µM, stronger effect = higher value
Summary of the method: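 cln2 rad14 yeast strain; compound exposure; growth inhibition read vs vehicle controls.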

[5] = NCI Yeast Anticancer Drug Screen. Data for the bub3 strain (AID 167); details: S. cerevisiae bub3 mutant strain, at 50.0 µM, stronger effect = higher value
Summary of the method: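 Yeast carrying a defined mutation is treated with each compound, and growth is compared with that of vehicle-exposed cells to give inhibition.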

[6] = NCI Yeast Anticancer Drug Screen. Data for the mlh1 rad18 strain (AID 175); details: S. cerevisiae mlh1 rad18 strain growth inhibition; at 50.0 µM; stronger effect = higher value
Summary of the method: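 Yeast w/ defined DNA-repair lesions; compound exposure; growth vs vehicle controls → % inhibition.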

Measured: growth inhibition

CN(C)CC1CCc2ccccc2C1=O (stereo unspecified)
inactive: [1] -16.1% | [2] -37.2% | [3] -46.8% | [4] -2.05% | [5] -52.1% | [6] -48.1%

O=C(NCCCCN1CCCC1)C(c1cc2ccccc2s1)C1CCCCC1 (stereo unspecified)
inactive: [1] 20.1% | [2] 9.25% | [3] 42.2% | [4] 4.25% | [5] 24.2% | [6] 33.1%

Cc1cc(C(C)(C)C)nc(C(C)(C)C)c1
inactive: [1] 13.1% | [2] 6.4% | [3] 15.2% | [4] -60.6% | [5] 0.8% | [6] -4.85%

O=C1CSCN1N1CSCC1=O
inactive: [1] -5.85% | [2] 3.1% | [3] 7.85% | [4] -4.35% | [5] 8.95% | [6] 18.8%

CCCCCCCCCCCCCC(=O)OCC(=O)c1ccc(-c2ccccc2)cc1
inactive: [1] 23.1% | [2] 4.2% | [3] 32.5% | [4] 29.9% | [5] 11.4% | [6] 27.8%

O=C1C(=Cc2cccnc2)C(=O)c2ccccc21
inactive: [1] 26% | [2] 15.3% | [3] 42.4% | [4] 18.9% | [5] 6.7% | [6] 9%

COC(=O)C1=C(C)NC(C)=C(C(=O)OC)C1c1cc2ccccc2n2nnnc12
inactive: [1] 26.7% | [2] 11.1% | [3] 31.2% | [4] -1.75% | [5] 7.5% | [6] 47.4%

CC(=O)Nc1ccn(C2OC(COC(C)=O)C(OC(C)=O)C(OC(C)=O)C2OC(C)=O)c(=O)n1 (stereo unspecified)
inactive: [1] 0.3% | [2] -14.3% | [3] 2.45% | [4] -12.1% | [5] -4.3% | [6] 5.55%

O=C(On1nnc2ccccc2c1=O)c1ccccc1
inactive: [1] 29.7% | [2] 20.4% | [3] 22.8% | [4] -7.25% | [5] -3.25% | [6] 12.8%

c1ccc2c(c1)c1ccccc1c1c3ccccc3c3ccccc3c21
inactive: [1] -10.9% | [2] -14.6% | [3] -1.05% | [4] -18.6% | [5] 0.65% | [6] -20.1%

O=C1OCCC1(Cc1ccc(Cl)cc1)Cc1ccc(Cl)cc1
inactive: [1] -16.1% | [2] -22.9% | [3] -4.7% | [4] 10.4% | [5] 1.45% | [6] -3.05%

COC(=O)C1CC=CCC1 (stereo unspecified)
inactive: [1] 23.1% | [2] -8.05% | [3] 6.85% | [4] 14.2% | [5] 1.15% | [6] 32.4%

CCN(CC)C(=S)N1C(=O)C2C3CCC(O3)C2C1=O (stereo unspecified)
inactive: [1] 19.1% | [2] 11.9% | [3] 13.2% | [4] 6.75% | [5] 28.2% | [6] -11.2%

Cc1ccc(C(=O)NC2CCCCC2)cc1N=NN(C)C
inactive: [1] 31.4% | [2] -7.55% | [3] 18.7% | [4] 19.1% | [5] 9.45% | [6] -11.4%

CCOC(=O)C(CCC#N)(NC(C)=O)C(=O)OCC
inactive: [1] 1.4% | [2] -2.35% | [3] 7.4% | [4] -25.3% | [5] 1.7% | [6] -20.9%

C[N+](C)(C)/N=C1\CC2CCC1C2 (stereo unspecified)
inactive: [1] 18.3% | [2] -4.5% | [3] -5.55% | [4] 4.75% | [5] 1.9% | [6] 23.1%

CC(=O)Nc1ccc(S(=O)(=O)n2c(=O)oc3cc(Br)ccc32)cc1
inactive: [1] 7.4% | [2] 3.35% | [3] -7% | [4] 2.35% | [5] 0.05% | [6] 0.65%

CC(C)=CC(=O)N1CCN(C(=O)C=C(C)C)CC1
inactive: [1] -33.9% | [2] -20.1% | [3] -5.75% | [4] 18.8% | [5] 10.9% | [6] -10.4%

C/C(=N\NC(=S)N1CC2CCC(CC2)C1)c1cccc(C)n1
inactive: [1] 22.1% | [2] -1.45% | [3] 18.8% | [4] 8.85% | [5] 18.4% | [6] 13.8%

O=C(O)CNC(=O)C(=O)c1c[nH]c2ccc([N+](=O)[O-])cc12
inactive: [1] -6.5% | [2] -27.8% | [3] 1.05% | [4] -7.8% | [5] -2.1% | [6] 0.2%

CN1C(c2ccccc2)=C(C#N)C(=O)CC(c2ccco2)N1C (stereo unspecified)
inactive: [1] 4.3% | [2] -4.4% | [3] 4.65% | [4] 10.9% | [5] 11% | [6] 13.1%

O=C(CC(=O)n1nc(-c2ccccc2)c(N=Nc2ccc(Cl)cc2)c1-c1ccccc1)Nc1ccc(Cl)cc1
inactive: [1] -6.75% | [2] -19.1% | [3] -11.9% | [4] -19.3% | [5] -11.1% | [6] -16.8%

Cc1ccc(S(=O)(=O)N2CCCC(O)c3ccccc32)cc1 (stereo unspecified)
inactive: [1] -18.2% | [2] -15.8% | [3] -29.4% | [4] 11.7% | [5] 6.65% | [6] 3.85%

CCN(CC)CCNc1c(C)cccc1Cl
inactive: [1] -2.9% | [2] 3.5% | [3] -7.1% | [4] -26.2% | [5] 1% | [6] -1.5%

CCC1(C(Cl)(Cl)Cl)C=CC(=O)C=C1
inactive: [1] 13% | [2] 13.3% | [3] -1.85% | [4] 12.8% | [5] 4.7% | [6] -21.1%

CCOC(=O)c1cc(-c2ccccc2)c(-c2ccccc2)c(-c2ccccc2)c1-c1ccccc1
inactive: [1] 28.4% | [2] 9.15% | [3] 19.6% | [4] 18.3% | [5] 2.75% | [6] 14.6%

O=[N+]([O-])C1(CO)COC2(OC1)c1ccccc1-c1ccccc12
inactive: [1] 0.5% | [2] -7.2% | [3] -21.6% | [4] 11.8% | [5] -26.8% | [6] -0.25%

CCOC(=O)C(O)(NC(=O)Nc1ccc(F)cc1)C(F)(F)F (stereo unspecified)
inactive: [1] -22.4% | [2] -22.3% | [3] -72.9% | [4] -35.9% | [5] -37.3% | [6] -60.9%

O=C(CCc1cc(-c2ccc(F)cc2)n[nH]1)N(Cc1ccccc1)Cc1ccccc1
inactive: [1] -20.1% | [2] 11.2% | [3] -27.8% | [4] 2.25% | [5] -20.2% | [6] -9%

COc1ccc(C(Nc2ccccn2)c2cc(C(C)(C)C)cc(C(C)(C)C)c2O)cc1 (stereo unspecified)
inactive: [1] 43.6% | [2] -2.95% | [3] 9.45% | [4] 12.4% | [5] 41.9% | [6] 38.8%

CCCCCCCCCCCC(=O)O
inactive: [1] -0.85% | [2] 0.7% | [3] 25.6% | [4] -7.45% | [5] 10.1% | [6] 19.2%

O=C(CC(=O)c1ccc(-c2ccc(C(=O)CC(=O)c3ccccc3)cc2)cc1)c1ccccc1
inactive: [1] -16.4% | [2] -11% | [3] -20.4% | [4] -34.4% | [5] -1.8% | [6] -10.7%

C=NNC(=O)c1ccncc1
inactive: [1] -10.4% | [2] -6.1% | [3] 6.4% | [4] -37.5% | [5] 12.8% | [6] 5.9%

COc1cccc(C(=O)c2ccc(OC)cc2C(=O)O)c1
inactive: [1] 5.95% | [2] -10.2% | [3] -2.8% | [4] -31.9% | [5] 4.3% | [6] 0.85%

CCOCCC(=O)OCCC(C)OC (stereo unspecified)
inactive: [1] 4.95% | [2] 11% | [3] 11.2% | [4] -26.4% | [5] -58.1% | [6] -37.2%

CCOC(=O)c1cnc2c(cnn2C(C)C)c1NN
inactive: [1] -15.6% | [2] -9.05% | [3] 48.2% | [4] -23.9% | [5] 53.4% | [6] -15.4%

CN(CC(=O)O)c1ccc([N+](=O)[O-])cc1[N+](=O)[O-]
inactive: [1] 8.75% | [2] 8.55% | [3] 10.4% | [4] 52.9% | [5] 26.4% | [6] -1.15%

Nc1ccc2ccc3ccccc3c2c1
inactive: [1] 50.8% | [2] 5.6% | [3] 43.4% | [4] 31.8% | [5] 27.5% | [6] 44.2%

NCC(O)C(F)(F)F (stereo unspecified)
inactive: [1] -5.2% | [2] -7.9% | [3] -27.3% | [4] -15.1% | [5] 1.75% | [6] -14.5%

CN1CCN(C(=S)N(C(=O)c2ccco2)c2ccccc2)CC1
inactive: [1] -57.8% | [2] -44.3% | [3] -22.6% | [4] -2.4% | [5] -0.1% | [6] -37.9%

Cc1occc1C(=S)Nc1ccc(Cl)c(/C=N/OC2CCCC2)c1
inactive: [1] 13.2% | [2] 26.1% | [3] 25.1% | [4] 30.7% | [5] 19.3% | [6] 18.8%
